These entries were drawn from the full list.
aSyn 5UTR act: Activators working through SNCA 5'UTR binding (MLPCN); hit rate 7.1% among 300,000; AID 1814; alpha-synuclein 5'UTR reporter, activators screen; activity score, % (tested at 7.5 µM), hits read low; in the data active means activity score below about -60%
Of the large screens only hits and unclear results are named; the others gave an inactive call.

O=C(CSc1ncnc2ccccc12)N1CCCC1	aSyn 5UTR act -67
COc1ccc(N=Cc2cccc(C)c2O)cc1Cl	aSyn 5UTR act -138
Oc1ccc(N=Nc2ccccc2)cc1	aSyn 5UTR act -145
O=C(Nc1ccccc1)Nc1ccc2ncoc2c1	aSyn 5UTR act -119
CCOC(=O)Cc1csc(NC(=O)c2cccs2)n1	aSyn 5UTR act -176
Cc1ccc2nc(NC(=S)NC(=O)c3cccs3)sc2c1	aSyn 5UTR act -104
O=C(CCc1ccccc1)NNc1cc(N2CCCCC2)nc(N2CCCCC2)n1	none
CS/C(N)=N/N=C/c1ccc([N+](=O)[O-])cc1	aSyn 5UTR act -133.1
CC(C)N1CCc2c(sc(NC(=O)c3ccc([N+](=O)[O-])o3)c2C(N)=O)C1	none
Cc1ccc(C(=O)NCCOc2cccc(C)c2)cc1	aSyn 5UTR act -111
CCc1ccc(OCC(=O)NC2CCCCC2)c(Br)c1	aSyn 5UTR act -120
O=c1c2c(nc3c(-c4cccc(Br)c4)c[nH]n13)CCCC2	none
CCN1CCN(S(=O)(=O)c2ccc(Cl)c(C(=O)NCCc3ccccc3)c2)CC1	aSyn 5UTR act -68.8
O=C(Nc1ccccc1)Nc1ccc2nnsc2c1	aSyn 5UTR act -145
O=c1c(-c2nc3ccccc3s2)cccn1Cc1ccc(Cl)cc1	aSyn 5UTR act -111
O=[N+]([O-])c1cccc(/C=N/N2CCN(Cc3ccccc3)CC2)c1	aSyn 5UTR act -115
O=C(NCc1nnnn1-c1ccc(F)cc1)c1ccc([N+](=O)[O-])o1	aSyn 5UTR act -136
COc1ccccc1NC(=O)NC(=O)c1ccccc1	aSyn 5UTR act -137
CC(C)OC(=O)/C(C#N)=C/c1ccc(-c2ccc(SC(F)F)cc2)o1	aSyn 5UTR act -88
Cc1ccc(/C=C2\CCC(C3CCCC3)C2=O)cc1 (stereo unspecified)	aSyn 5UTR act -105.1
c1cncc(-c2nc(-c3ccc4c(c3)OCO4)cs2)c1	aSyn 5UTR act -117
CCCNC(=O)c1ccc2c(=O)c(O)c(-c3ccc(OC)cc3)[nH]c2c1	none
Clc1ccc(-n2ncc3c(NCc4cccs4)ncnc32)cc1	aSyn 5UTR act -249
C(=N\Nc1nc2ccccc2[nH]1)/c1ccccc1	aSyn 5UTR act -175
O=C(Cc1cccs1)Nc1nc2ccccc2s1	aSyn 5UTR act -82.2
O=c1oc2ccccc2cc1-c1csc(Nc2nc3ccc(F)cc3s2)n1	aSyn 5UTR act -115
CCC(C)NC(=O)c1cc2cc3ccc(OC)cc3nc2s1 (stereo unspecified)	aSyn 5UTR act -131
O=S(=O)(c1cccs1)N1CCCc2cccc(O)c21	aSyn 5UTR act -82
CN(C)c1ccc(/C=N\NC(=O)c2csnn2)cc1	aSyn 5UTR act -146.1
CC(C)CSc1nnc2c3ccccc3n(C)c2n1	aSyn 5UTR act -75
COc1ccccc1Nc1ncc(-c2cccs2)s1	aSyn 5UTR act -177
COc1ccc(Cl)cc1C(=O)Nc1nc2ccc(S(C)(=O)=O)cc2s1	aSyn 5UTR act -73
Cc1cc(/C=C2/C(=N)N3C(c4ccccc4)=CSC3=NC2=O)c(C)n1-c1ccccc1	aSyn 5UTR act -81
CN(C)S(=O)(=O)c1cccc(NC(=O)/C=C/c2ccccc2[N+](=O)[O-])c1	aSyn 5UTR act -65
c1ccc(C2=Nc3ccccc3SC2c2nc3ccccc3[nH]2)cc1 (stereo unspecified)	aSyn 5UTR act -249.8
COc1cccc(NC(=S)Nc2cccc3ccccc23)c1	aSyn 5UTR act -69.6
CCc1cccc(NC(=O)c2sc3nc4n(c(=O)c3c2C)CCC4)c1	aSyn 5UTR act -137
Brc1ccc(-c2ccc(/C=N/Nc3nc4ccccc4[nH]3)o2)cc1	aSyn 5UTR act -227
Cc1ccc(C(=O)CSc2ncnc3ccccc23)o1	aSyn 5UTR act -121
Oc1ccc(-c2csc(Nc3ccccn3)n2)cc1	aSyn 5UTR act -163.2
COc1ccccc1C(=O)NNC(=S)NC(=O)c1cc(OC)c(OC)c(OC)c1	none

Assay outcomes (PubChem BioAssay)
